RPL19A-GFP yeast: modulators of TOR pathway RPL19A-GFP in S. cerevisiae; AID 2025; hit rate 0.3% among 330,000; percent response vs DMSO, % at 10 µM; S. cerevisiae RPL19A-GFP strain, flow cytometry, 3 h; active compounds read low;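 active means percent response vs DMSO below 50%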;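 further: median channel GFP fluorescence of the barcoded RPL19A-GFP strain; ratio of sample median GFP to plate DMSO average so 100% = DMSO; lower means less RPL19A-GFP as with rapamycin TOR inhibition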
CIT2-GFP yeast: alters CIT2-GFP fluorescence in TOR pathway yeast screen. GFP response vs DMSO, % at 10 µM. S. cerevisiae CIT2-GFP strain, flow cytometry, 3 h; 100 means same as DMSO wells. hit rate 0.065% among 320,000. AID 2029;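 active means GFP response relative to DMSO above a set limit, near the screen mean plus 3 SD, cut at about 150% in these data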;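 further: ratio of well median GFP fluorescence to mean of DMSO wells on the plate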
AGP1 TOR yeast: yeast TOR pathway AGP1-GFP modulation. S. cerevisiae AGP1-GFP multiplex flow cytometry, 3 h; GFP as percent of DMSO wells. GFP response vs DMSO, % at 10 µM. hit rate 0.02% among 320,000;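 active means GFP response relative to DMSO above a set limit, near screen average plus 3 SD, cut at about 150% in these data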;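 further: median GFP channel fluorescence of the gated AGP1 strain per well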
MEP2-GFP yeast: yeast TOR pathway MEP2-GFP modulation; S. cerevisiae MEP2-GFP strain, flow cytometry GFP, 3 h; 100% = DMSO control level; GFP response vs DMSO, % at 10 µM; hit rate 0.51% among 330,000; AID 2016;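 active means GFP response versus DMSO above a set limit, roughly screen mean plus 3 SD, cut at about 180% in these data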;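 further: median GFP fluorescence of the barcode-gated MEP2-GFP cells per well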
VLA-4 inh: inhibition in a human VLA-4 binding assay. P13612. VLA-4 expressing cells, ligand binding flow cytometry. inhibition, % (about 7 µM as worked out from the volumes in the protocol). hit rate 0.2% among 330,000; in the data active means inhibition above about 50%
Target sequence (P13612 whole entry, looked up): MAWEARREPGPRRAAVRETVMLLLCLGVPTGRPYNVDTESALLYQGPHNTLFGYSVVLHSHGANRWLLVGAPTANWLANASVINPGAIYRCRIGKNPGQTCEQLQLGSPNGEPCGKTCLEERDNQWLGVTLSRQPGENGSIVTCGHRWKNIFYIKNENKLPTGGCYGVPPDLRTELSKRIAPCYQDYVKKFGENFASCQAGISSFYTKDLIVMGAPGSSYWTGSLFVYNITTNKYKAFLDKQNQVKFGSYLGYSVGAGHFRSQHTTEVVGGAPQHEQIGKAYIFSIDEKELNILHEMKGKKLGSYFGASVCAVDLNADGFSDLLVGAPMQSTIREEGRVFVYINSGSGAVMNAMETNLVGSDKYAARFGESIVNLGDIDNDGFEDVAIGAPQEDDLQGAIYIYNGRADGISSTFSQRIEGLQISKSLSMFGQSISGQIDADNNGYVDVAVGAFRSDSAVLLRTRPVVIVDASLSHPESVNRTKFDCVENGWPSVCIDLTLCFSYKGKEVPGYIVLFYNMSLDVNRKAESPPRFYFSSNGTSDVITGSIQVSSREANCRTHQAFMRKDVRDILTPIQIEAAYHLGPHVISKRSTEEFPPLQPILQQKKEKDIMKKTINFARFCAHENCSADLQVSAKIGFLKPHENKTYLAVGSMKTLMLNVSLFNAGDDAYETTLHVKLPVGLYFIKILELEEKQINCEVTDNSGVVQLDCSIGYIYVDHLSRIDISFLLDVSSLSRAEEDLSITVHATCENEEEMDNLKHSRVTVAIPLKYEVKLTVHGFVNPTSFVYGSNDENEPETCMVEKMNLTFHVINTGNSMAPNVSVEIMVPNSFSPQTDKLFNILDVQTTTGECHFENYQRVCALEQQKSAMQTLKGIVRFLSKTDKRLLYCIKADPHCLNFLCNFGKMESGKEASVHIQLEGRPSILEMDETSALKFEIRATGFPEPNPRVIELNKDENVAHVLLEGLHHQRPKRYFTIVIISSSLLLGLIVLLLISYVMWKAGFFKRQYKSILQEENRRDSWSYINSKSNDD
LAP4-GFP MLPCN: alters LAP4-GFP fluorescence in TOR pathway yeast screen; S. cerevisiae LAP4-GFP multiplex, flow cytometry GFP, 3 h; median GFP as percent of DMSO wells; GFP response vs DMSO, % at 10 µM; hit rate 0.34% among 320,000; AID 2023;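 active means GFP response vs DMSO above a set limit, about the screen mean plus 3 SD, cut at about 150% in these data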
VLA-4 mod pick: confirmation of allosteric modulators of human VLA-4 integrin. shares compounds with VLA-4 inh. U937 cells, HUTS-21 LIBS mAb binding, flow cytometry; LDV ligand present at threefold Kd. inhibition, % at 6.7 µM. hit rate 2% among 1,300. AID 2813; in the data active means inhibition above about 40%;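 further: 0% = ligand without compound and 100% = no ligand background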
The depositor's hits bear a star. In the library only some 1.1% were active in any assay of this set; here they are far more common.

For CC1CC(C)CN(CCC(=O)Nc2ccc(Br)cc2)C1 (configuration not stated) the results were RPL19A-GFP yeast 104, CIT2-GFP yeast 105, AGP1 TOR yeast 100, MEP2-GFP yeast 104, VLA-4 inh -6 and LAP4-GFP MLPCN 88.
`COc1cc(/C=C2\N=C(C)OC2=O)cc(Cl)c1OC(C)=O` gave RPL19A-GFP yeast 110, CIT2-GFP yeast 109, AGP1 TOR yeast 94, MEP2-GFP yeast 110, VLA-4 inh 2 and LAP4-GFP MLPCN 110.
Screening CC(C)N(Cc1ccccc1)C(=O)CN1C(=O)NC(Cc2ccccc2)(c2ccccc2)C1=O (configuration not stated) returned RPL19A-GFP yeast 102, CIT2-GFP yeast 99, AGP1 TOR yeast 101, MEP2-GFP yeast 104, VLA-4 inh 0 and LAP4-GFP MLPCN 99.
`OCC1OC(n2cnc3c(NCCc4ccccc4)ncnc32)C(O)C1O` (configuration not stated) gave RPL19A-GFP yeast 100, CIT2-GFP yeast 88, AGP1 TOR yeast 91, MEP2-GFP yeast 95, VLA-4 inh 11, LAP4-GFP MLPCN 91 and VLA-4 mod pick 1.
Cc1cc(NC(=O)Cn2c(=O)oc3ccc(Cl)cc32)no1 was read as RPL19A-GFP yeast 102, CIT2-GFP yeast 100, AGP1 TOR yeast 106, MEP2-GFP yeast 105, VLA-4 inh 7 and LAP4-GFP MLPCN 92.
For CC(=O)c1ccc(NS(=O)(=O)c2ccc(N)cc2)cc1 the results were RPL19A-GFP yeast 94, CIT2-GFP yeast 98, AGP1 TOR yeast 99, MEP2-GFP yeast 94, VLA-4 inh 7, LAP4-GFP MLPCN 94 and VLA-4 mod pick -3.
For COC(=O)c1cc(CNC(=O)C(C)NS(=O)(=O)c2ccc(C)c(C)c2)ccc1OC (configuration not stated) the results were RPL19A-GFP yeast 116, CIT2-GFP yeast 104, AGP1 TOR yeast 103, MEP2-GFP yeast 118, VLA-4 inh 3, LAP4-GFP MLPCN 104 and VLA-4 mod pick 0.
`Cc1ccc(/C(O)=C2/C(=O)C(=O)N(CC(=O)O)C2c2ccc([N+](=O)[O-])cc2)cc1` (configuration not stated) gave RPL19A-GFP yeast 102, CIT2-GFP yeast 97, AGP1 TOR yeast 99, MEP2-GFP yeast 102, VLA-4 inh 64*, LAP4-GFP MLPCN 101 and VLA-4 mod pick 5.
N#C/C(=C\c1cc(O)c(O)c(O)c1)C(N)=O was read as RPL19A-GFP yeast 106, CIT2-GFP yeast 107, AGP1 TOR yeast 106, MEP2-GFP yeast 111, VLA-4 inh 4, LAP4-GFP MLPCN 102 and VLA-4 mod pick 2.
`COc1ccccc1-c1cc(C(F)(F)F)nc(S(=O)(=O)CCCC(=O)NC(C)C)n1` gave RPL19A-GFP yeast 105, CIT2-GFP yeast 93, AGP1 TOR yeast 112, MEP2-GFP yeast 110, VLA-4 inh 41 and LAP4-GFP MLPCN 111.
Cc1ccn2c(=O)nc(SCC(=O)NCCc3ccccc3)nc2c1 was read as RPL19A-GFP yeast 99, CIT2-GFP yeast 107, AGP1 TOR yeast 105, MEP2-GFP yeast 106, VLA-4 inh -9 and LAP4-GFP MLPCN 104.
`Cc1cccc2nc(-c3cccnc3)c(Nc3ccccc3)n12` gave RPL19A-GFP yeast 102, CIT2-GFP yeast 107, AGP1 TOR yeast 106, MEP2-GFP yeast 99, VLA-4 inh -1 and LAP4-GFP MLPCN 104.
For CNC(=O)c1c(NC(=O)CCS(=O)(=O)c2ccc(F)cc2)sc(C)c1C the results were RPL19A-GFP yeast 98, CIT2-GFP yeast 107, AGP1 TOR yeast 105, MEP2-GFP yeast 103, VLA-4 inh -4 and LAP4-GFP MLPCN 101.
`O=C(O)c1ccc(NS(=O)(=O)c2cccc(C(=O)Nc3cccc(C(=O)O)c3)c2)cc1` gave RPL19A-GFP yeast 105, CIT2-GFP yeast 99, AGP1 TOR yeast 100, MEP2-GFP yeast 100, VLA-4 inh 1 and LAP4-GFP MLPCN 99.
Cc1cccn2c(=O)c3cc(C(=O)NC4CCCC4)sc3nc12 was read as RPL19A-GFP yeast 101, CIT2-GFP yeast 119, AGP1 TOR yeast 92, MEP2-GFP yeast 103, VLA-4 inh 14 and LAP4-GFP MLPCN 95.
